Measurements: PubChem BioAssay (NCI)
Several values for one entry are separate records, joined by “and”; a condition that tells them apart may be missing. Identical values can stand only once. About 79,000 compounds went through this panel and 15% of them were active in at least one assay; those are over-represented in the sample as a whole. Activity calls are given as the source filed them. No stated cut-off is given here; in the data, active means growth inhibition above about 70%; inactive means the rest.

Legend:
[1] = NCI Yeast Anticancer Drug Screen. Data for the rad50 strain (AID 155);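 further: 0% = growth of vehicle-only cultures of the same strain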; conditions: S. cerevisiae rad50 strain growth inhibition; at 50.0 µM; hits give high values
Procedure, shortened: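 A DNA repair-deficient yeast mutant serves as the test organism; compound-induced growth inhibition is calculated against vehicle-treated cells.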

[2] = NCI Yeast Anticancer Drug Screen. Data for the mec2-1 strain (AID 157); conditions: S. cerevisiae mec2-1 strain, at 50.0 µM, hits give high values
Procedure, shortened: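 Strain: mec2-1 (DNA repair/cell cycle alteration). Compound exposure, then growth measured; inhibition expressed relative to vehicle.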

[3] = NCI Yeast Anticancer Drug Screen. Data for the sgs1 mgt1 strain (AID 161);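 further: 0% = growth of cultures given vehicle only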; conditions: S. cerevisiae sgs1 mgt1 strain, at 50.0 µM, hits give high values
Procedure, shortened: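 Genetically altered yeast, compound exposure, growth inhibition relative to vehicle.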

[4] = NCI Yeast Anticancer Drug Screen. Data for the cln2 rad14 strain (AID 165);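 further: 0% = growth equal to vehicle treated cultures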; conditions: S. cerevisiae cln2 rad14 strain, at 50.0 µM, hits give high values
Procedure, shortened: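 Compounds are applied to the cln2 rad14 yeast strain, and growth is then compared with that of vehicle-treated cultures to give inhibition.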

[5] = NCI Yeast Anticancer Drug Screen. Data for the bub3 strain (AID 167); conditions: S. cerevisiae bub3 mutant strain, at 50.0 µM, hits give high values
Procedure, shortened: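 Inhibition values come from growth of compound-treated mutant yeast normalised to vehicle-treated controls.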

[6] = NCI Yeast Anticancer Drug Screen. Data for the mlh1 rad18 strain (AID 175); conditions: S. cerevisiae mlh1 rad18 strain growth inhibition; at 50.0 µM; hits give high values
Procedure, shortened: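 Read-out is yeast growth inhibition, calculated against vehicle-only controls. The compound was applied to a strain engineered with DNA damage repair alterations.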

Measured: growth inhibition

Cc1cc(NN=O)nc(C)n1
inactive: [1] -3.05% | [2] -4.05% | [3] -1.35% | [4] -14.4% | [5] -1.8% | [6] 5.7%

C/C=C1\CN2CC[C@H]1C[C@H]2[C@H](O)c1ccnc2ccc(NCCO)cc12
inactive: [1] 11.6% | [2] 7.8% | [3] 5.95% | [4] 22.7% | [5] -1.65% | [6] 36.9%

CN(C)CCNC(=O)c1ccc([N+](=O)[O-])c(C(C)(C)C(=O)Nc2ccc(N(CCCl)CCCl)cc2)c1
inactive: [1] -1% | [2] -24.4% | [3] 8.9% | [4] -44.2% | [5] -10.8% | [6] -24.9%

CCOC(=O)C(Cc1ccc(N(CCCl)CCCl)cc1)NC(=O)CNC(C)=O (configuration not stated)
inactive: [1] 2.4% | [2] -7.85% | [3] 14.7% | [4] 1.45% | [5] -10.4% | [6] 10.3%

CCCCCCOC(=O)c1ccccc1C(=O)OCCCCCC
inactive: [1] -13.2% | [2] -1.75% | [3] -27.9% | [4] -12.5% | [5] -45.2% | [6] -2.8%

CCOP(=O)(CCBr)Oc1ccc([N+](=O)[O-])cc1 (configuration not stated)
inactive: [1] -17.9% | [2] 11.8% | [3] -16.4% | [4] -2.6% | [5] 7.3% | [6] -20%

O=S(=O)(O)O.[Co+2].[NH-]CC[NH-].[NH-]CC[NH-].[NH-]CC[NH-]
inactive: [1] 11.1% | [2] 21.9% | [3] 9.75% | [4] 17.8% | [5] 3.2% | [6] 1%

CCOC(=O)C(C(=O)OCC)c1ccccc1
inactive: [1] 7.05% and 25.4% | [2] -11% and 12.9% | [3] 11.7% and 11.1% | [4] 2.4% and 3.75% | [5] 40.4% and 23.1% | [6] -0.15% and 9.55%

O=P1(N(CCCl)CCCl)Nc2cc3ccccc3cc2N1
inactive: [1] -5.65% | [2] -15.7% | [3] -4.45% | [4] -108% | [5] -15.5% | [6] -14.6%

CCC1=CC2CN3CCc4c([nH]c5ccccc45)C(C(=O)OC)(C2)C13 (configuration not stated)
inactive: [1] 30.2% and -9.75% | [2] -26.9% and -17.9% | [3] -12.8% and -33.1% | [4] -19.3% and -6.65% | [5] -2.3% and -38.2% | [6] -17.6% and -19.2%

N#CC(C#N)=Cc1cccc(C#N)c1
inactive: [1] -0.75% | [2] 21.4% | [3] -2.85% | [4] 19.1% | [5] -4.75% | [6] 3.45%

CC(C)CC(=O)[O-].CC(C)CC(=O)[O-].N.N.N.N.[Co+3].[O-][Cl+3]([O-])([O-])O.[O-][Cl+3]([O-])([O-])[O-]
inactive: [1] -23.6% | [2] -6.2% | [3] -42.2% | [4] -20.9% | [5] -16.2% | [6] -14.8%

C(#Cc1ccccc1)c1ccccc1
inactive: [1] 29.1% | [2] 5.25% | [3] 20.3% | [4] -13.6% | [5] -11.3% | [6] -3.6%

O=C(NCCN1CCOCC1)c1ccc2cc(C(=O)N3CC(CCl)c4ccc([N+](=O)[O-])cc43)[nH]c2c1 (configuration not stated)
active: [1] 88.5% | [2] 92.2% | [3] 88% | [4] 88.8% | [5] 89.8% | [6] 89.9%

C/C(=C\COc1ccc2ccc(=O)oc2c1)C1=CC(=O)C(C)(C)O1
inactive: [1] -2.65% | [2] -17.2% | [3] 18.9% | [4] 9.85% | [5] -14.8% | [6] 12.2%

CCn1nnnc1N
inactive: [1] 3.35% | [2] 15.9% | [3] 11.1% | [4] 16.4% | [5] 17.8% | [6] 14%

NCCN.NCCN.[Cl-].[O]=[Re]=[O]
inactive: [1] -8.05% | [2] -8.55% | [3] 6.4% | [4] -62.5% | [5] -22.4% | [6] -0.6%

CC(=O)OC1CC(OC2C(O)CC(OC3C(O)CC(OC4CCC5(C)C(CCC6C5CCC5(C)C(C7=CC(=O)OC7)C(O)CC65O)C4)OC3C)OC2C)OC(C)C1OC1OC(CO)C(O)C(O)C1O (configuration not stated)
inactive: [1] 18.1% | [2] 8.8% | [3] -12.8% | [4] 8.1% | [5] 21.8% | [6] 10.8%

N/C(=N\S(=O)(=O)c1ccccc1)N[N+](=O)[O-]
inactive: [1] 5.15% and -5.6% | [2] -1.15% and -8.9% | [3] -9.05% and -5.2% | [4] -39.2% and -2.6% | [5] -9.25% and 7.05% | [6] 4.45% and -9.75%

CC(=O)O[C@H]1CCC2[C@@H]3CC[C@]4(C)CC(=O)C=C[C@]4(C)C3CC[C@@]21C (some centres not stated)
active: [1] 84.7% | [2] 90.5% | [3] 88% | [4] 85.1% | [5] 87.1% | [6] 89.3%

CN(CC(N)=O)C(=O)N(CCCl)N=O
inactive: [1] 7.8% | [2] 1.6% | [3] -11.5% | [4] -18.7% | [5] 1.55% | [6] -41.5%

CCC[CH2][Sn]([CH2]C)([CH2]C)[CH2]C
inactive: [1] 40.4% | [2] 17.8% | [3] 35.7% | [4] 15.8% | [5] 20.9% | [6] 31.3%

CC(C)CCCC(C)C1CCC2C3CC=C4CC(OC(=O)CN5CC5)CCC4(C)C3CCC12C (configuration not stated)
inactive: [1] -0.3% | [2] -2.65% | [3] -4.85% | [4] -6.85% | [5] 18.8% | [6] 3.2%

C#CC1(O)CCC(C(C)(C)C)CC1 (configuration not stated)
inactive: [1] 10.2% and -5.45% and 20.4% | [2] 6.6% and 25.3% and -12.8% | [3] -7.35% and -4.35% and -1.95% | [4] 7.3% and -22.6% and 7.2% | [5] 9.05% and 10.4% and -10.2% | [6] -17.9% and -4.15% and 10.8%

[CH3][Sb]([CH3])([CH3])([O]C(=O)C(Cl)Cl)[O]C(=O)C(Cl)Cl
inactive: [1] 10.1% | [2] -7.15% | [3] 15.3% | [4] -22.6% | [5] -1.7% | [6] 2.9%

C1CC[N-]CC1.CC(=N\O)/C(C)=N/O.CC(=N\O)/C(C)=N/O.[CH2-]Cl.[Co+2]
inactive: [1] 4.6% | [2] 14.8% | [3] 14.4% | [4] -31.6% | [5] 20.1% | [6] 27.9%

CCCCC1CN1C(=N)OCC (configuration not stated)
inactive: [1] 6.65% | [2] -0.6% | [3] 15.4% | [4] 59.1% | [5] 0.9% | [6] 29.1%

CCN(CC)C(=O)N1CN(c2ccccc2)C2(CCN(CCCC3(c4ccc(F)cc4)OCCO3)CC2)C1=O
inactive: [1] 24.7% | [2] 24.1% | [3] 48% | [4] 19.7% | [5] 23.8% | [6] 49.9%

COC(C)CCOC(=O)Cc1ccccc1 (configuration not stated)
inactive: [1] 16.1% | [2] -5.25% | [3] -0.15% | [4] -41% | [5] 13.4% | [6] 5.25%

C[Si](C)(C)C#CC#C[Si](C)(C)C.[Ni].[Ni].[Ni].[Ni].[c-]1[c-][c-][cH-][c-]1.[c-]1[c-][c-][cH-][c-]1.[c-]1[c-][c-][cH-][c-]1.[c-]1[c-][c-][cH-][c-]1
inactive: [1] 11.7% | [2] 5.5% | [3] -5.05% | [4] 9.2% | [5] -2.85% | [6] -5.85%

NCCCP(c1ccccc1)c1ccccc1
inactive: [1] 0.3% | [2] 0.4% | [3] -5.65% | [4] 8.7% | [5] -1.7% | [6] 10.6%

CO[C@@]12[C@@H]3N[C@@H]3CN1C1=C(C(=O)C(NCC3CCCO3)=C(C)C1=O)[C@@H]2COC(N)=O (some centres not stated)
inactive: [1] 24.9% | [2] 16.6% | [3] 6.25% | [4] 17.1% | [5] 3.95% | [6] 23.6%

CC(C)=CC1C(C(=O)OCCOc2ccccc2)C1(C)C (configuration not stated)
inactive: [1] -0.75% | [2] -6.5% | [3] 10.2% | [4] -26.6% | [5] -13.6% | [6] -2.05%

CC(C)(NC1=NCCO1)c1ccccc1
inactive: [1] -4.95% | [2] -16.9% | [3] -7.65% | [4] 5.5% | [5] -13.7% | [6] 62%

CC1C2CCC3C(O)C2(CC(O)C2(O)C1CC(O)C2(C)C)CC3(C)O (configuration not stated)
inactive: [1] 11.6% | [2] -24.8% | [3] 6.85% | [4] 13.3% | [5] -5.15% | [6] -4.35%

CCC(c1ccc(OC)cc1)C(N)c1ccc(OC)cc1 (configuration not stated)
inactive: [1] -14.3% | [2] 1.05% | [3] -11.9% | [4] -10.5% | [5] -4.35% | [6] -0.3%

[CH3][Sn]([c]1ccccc1)[c]1ccccc1
inactive: [1] -4.15% | [2] 2.5% | [3] 2.45% | [4] -11% | [5] 1.2% | [6] -21.4%
